Results taken from PubChem BioAssay (NCATS).
Inconclusive results are not listed. Calls of active or inactive are those of the source. Calls come from the whole dose curve; as a rule, active = well fitted inhibition curve with a large enough effect; inconclusive = small, poorly fitted or top-dose-only effect; inactive = no such curve, though single readings can be large or run the other way.

biological target: Tumor susceptibility gene 101 protein (Homo sapiens) (UniProt Q99816); test: qHTS Assay for Iinhibitors of HIV-1 Budding by Blocking the Interaction of PTAP/TSG101: Hit Validation (AID 651600); details: PTAP peptide/TSG101 UEV interaction, biochemical assay; series mostly up to 57.5 µM; activity change, negative = inhibition: at the top concentration; note: nearly all actives have a fitted effect of over 70% in size
Sequence (Q99816 whole entry, looked up, the tested form may be a part): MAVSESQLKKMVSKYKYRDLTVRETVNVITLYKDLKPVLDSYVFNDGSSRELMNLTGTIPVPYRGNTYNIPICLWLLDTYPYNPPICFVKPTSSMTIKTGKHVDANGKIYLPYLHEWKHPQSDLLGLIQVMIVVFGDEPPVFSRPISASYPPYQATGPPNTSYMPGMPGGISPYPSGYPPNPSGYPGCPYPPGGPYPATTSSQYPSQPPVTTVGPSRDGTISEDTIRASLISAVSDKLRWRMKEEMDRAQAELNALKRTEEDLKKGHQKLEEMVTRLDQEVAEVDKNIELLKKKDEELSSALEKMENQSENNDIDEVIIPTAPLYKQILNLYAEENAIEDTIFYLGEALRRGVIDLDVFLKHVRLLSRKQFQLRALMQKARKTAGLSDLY
How it was run: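 Fluorescence polarization binding assay: Tsg101 binding domain (10 uM) mixed with compounds and FITC-labeled PTAP peptide (50 nM) in HEPES pH 7.5, 0.15 M NaCl, 0.01% Tween 20, EDTA, TCEP; 20 min at r.t.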
% is set by controls: 0 for no effect and ±100 for the full control effect; potency is the fitted concentration of half-maximal effect.

Row | SMILES | activity change, negative = inhibition | Potency
1 | CCOC(=O)C1Nc2ccccc2C2C(O)C(O)CC12 (stereo not given) | -18.1% (inactive) | 
2 | C/C(=N/NC(=O)c1ccncc1)c1cc2ccc(O)cc2oc1=O |  | 14.6 µM (active)
3 | O=[N+]([O-])c1cc(Br)cc(/C=N/n2cnnc2)c1O | -16.4% (inactive) | 
4 | O=[N+]([O-])c1cc(Cl)c2cccnc2c1O | -1.11% (inactive) | 
5 | O=C1/C(=N\S(=O)(=O)c2cccs2)C([n+]2cccc(Cc3ccccc3)c2)=C([O-])c2ccccc21 |  | 16.3 µM (active)
6 | CC(C)c1nnc(N2C(=O)C(O)=C(C(=O)c3cccs3)C2c2ccccc2)s1 (stereo not given) |  | 8.19 µM (active)
7 | COc1ccc2oc3ccccc3c(=O)c2c1 | -2.86% (inactive) | 
8 | C=C1CCN(c2ccc(C(=O)O)cc2[N+](=O)[O-])CC1 | 2.72% (inactive) | 
9 | CC(OC(=O)c1c2c(nc3ccccc13)/C(=C\c1ccc3c(c1)OCO3)CCC2)C(=O)Nc1ccc(S(N)(=O)=O)cc1 (stereo not given) |  | 4.11 µM (active)
10 | Cc1ccc(N2C(=O)C3C(C(=O)c4ccccc4)=NN(c4ccccc4)C3C2=O)cc1 (stereo not given) | -20.4% (inactive) | 
11 | Oc1oc(-c2ccccc2)nc1C=Nc1cccc2ccccc12 | 4.31% (inactive) | 
12 | COc1ccc(C2=CC(c3ccco3)n3ncnc3N2)cc1 (stereo not given) | -0.272% (inactive) | 
13 | CC1CCCN(Cc2c(O)ccc3c2O/C(=C\c2ccco2)C3=O)C1 (stereo not given) |  | 14.6 µM (active)
14 | CCCn1c(=N)c(S(=O)(=O)c2ccccc2)cc2c(=O)n3cccc(C)c3nc21 | 12.9% (inactive) | 
15 | CCN(C(=O)c1sc2nc3n(c(=O)c2c1C)CCCC3)c1ccccc1F | 1.87% (inactive) | 
16 | Brc1ccc(C2=CC(c3ccco3)n3ncnc3N2)cc1 (stereo not given) | -0.541% (inactive) | 
17 | CCOc1ccc(N(CC(=O)NCc2ccc(F)cc2)S(=O)(=O)c2c(C)noc2C)cc1 | 4.91% (inactive) | 
18 | Nc1cccc(N2C(=O)c3cccc4c(N)ccc(c34)C2=O)c1 |  | 4.11 µM (active)
19 | Brc1ccc(-c2nc3ccccn3c2Nc2ccc3c(c2)OCCO3)o1 | -1.55% (inactive) | 
20 | Cc1cc(C)n2nc3nc4c(cc3c2n1)CCCC4 | -6.06% (inactive) | 

Row | SMILES | activity change, negative = inhibition | Potency
21 | Cc1cc(=O)c2c([nH]1)c(C)cc1[nH]c(C)c(C)c12 | 13.6% (inactive) | 
22 | CN1CC=C2C(C#N)=C(N)C(C#N)(C#N)[C@H](c3ccoc3)[C@H]2C1 | -29.3% (inactive) | 
23 | CCc1cccc(CC)c1NC(=O)CSc1nnc(C2CC2)n1C | -0.886% (inactive) | 
24 | COc1ccc(C2C(C(=O)c3cccs3)=C(O)C(=O)N2c2nncs2)cc1 (stereo not given) |  | 20.6 µM (active)
25 | O=[N+]([O-])c1ccc(-c2cn3nc(-c4ccccc4)c(-c4ccccc4)nc3n2)cc1 | -4.2% (inactive) | 
26 | N#CC(C(=O)NC1CC1)c1nc2ccccc2nc1N1CCCC1 (stereo not given) | 12.8% (inactive) | 
27 | O=C(C1=C(O)C(=O)N(c2nccs2)C1c1ccccc1)c1cc2ccccc2o1 (stereo not given) |  | 5.17 µM (active)
28 | COc1ccc(C(=O)c2sc3nc(C)cc(-c4cccs4)c3c2N)cc1OC | -17.9% (inactive) | 
29 | CCCN1C(=O)/C(=C/C=C2\N(CC)c3ccccc3C2(C)C)SC1=S |  | 29.1 µM (active)
30 | CN1CCc2c(sc3c2C(=O)NC(c2ccccn2)N3)C1 (stereo not given) |  | 18.3 µM (active)
31 | O=C1Nc2ccc(F)cc2C12Nc1ccccc1-c1nnc(SCc3ccccc3F)nc1O2 (stereo not given) | -3.84% (inactive) | 
32 | CCOc1ccc(S(=O)(=O)N2CCc3cc(OC)c(OC)cc3C2)cc1 | 0.964% (inactive) | 
33 | COC(=O)c1c(NC(=O)CC2Nc3cc(C)c(C)cc3NC2=O)sc(C)c1C (stereo not given) | 4.67% (inactive) | 
34 | CSc1c(C#N)c(N)nc2sc(C(=O)c3ccc(Cl)c(Cl)c3)c(N)c12 | -25.9% (inactive) | 
35 | CC1=CC(=C(C#N)c2nc3ccccc3s2)C=C(C)N1CC1CCCO1 (stereo not given) |  | 16.3 µM (active)
36 | COc1ccc(/C=c2\s/c(=C/C(=O)c3ccc(C)cc3)[nH]c2=O)c(OC)c1 | 1.51% (inactive) | 
37 | COc1cc(OC)c(N(C)C(=O)c2sc3nc4n(c(=O)c3c2C)CCCC4)cc1Cl | -8.9% (inactive) | 
38 | Cn1nc([N+](=O)[O-])c(C(C#N)c2nc3ccccc3n2C)c(Cl)c1=O (stereo not given) | -4.38% (inactive) | 
39 | Cc1ccc(C(=O)Nc2ccc(C(=O)O)cc2)cc1S(=O)(=O)NCc1ccccc1 | 1.48% (inactive) | 
40 | CCOC(=O)Cn1c(=NC(=O)c2ccc([N+](=O)[O-])s2)sc2ccccc21 | 0.859% (inactive) | 
